# Measured values published in paper PMC7862700, “An all-to-all approach to the identification of sequence-specific readers for epigenetic DNA modifications on cytosine”.
# What was measured:
# Assay in all cases: DAPPL (digital affinity profiling via proximity ligation, sequencing); 10 mM Tris-HCl pH 7.5, 50 mM NaCl, 1 mM DTT, 4% glycerol, room temperature, 30 min; GST-TFs on glutathione beads, 16-mer random dsDNA library, 0.1% formaldehyde crosslink after washing; high values mean tight binding
# [1] = target: T1, FLI1 (Homo sapiens, UniProt Q01543 1-452); settings: protein: recombinant; tags: N-terminal GST; dsDNA, one strand shown
# T1 sequence: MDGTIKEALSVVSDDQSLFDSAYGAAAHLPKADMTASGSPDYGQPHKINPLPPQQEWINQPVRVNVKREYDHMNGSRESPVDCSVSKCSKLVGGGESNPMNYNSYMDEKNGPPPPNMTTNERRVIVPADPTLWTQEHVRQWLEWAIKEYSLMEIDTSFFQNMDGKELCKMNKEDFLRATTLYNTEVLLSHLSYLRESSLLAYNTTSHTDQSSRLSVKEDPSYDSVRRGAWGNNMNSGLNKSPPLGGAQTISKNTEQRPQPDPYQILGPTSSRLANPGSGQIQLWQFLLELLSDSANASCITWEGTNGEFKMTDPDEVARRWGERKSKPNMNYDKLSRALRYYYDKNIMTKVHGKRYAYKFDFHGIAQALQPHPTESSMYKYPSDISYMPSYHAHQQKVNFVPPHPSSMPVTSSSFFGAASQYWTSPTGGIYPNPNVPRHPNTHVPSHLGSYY
# Procedure, shortened: (§1)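 Pools of DNA-barcoded human transcription factors, expressed in yeast as GST fusions on glutathione beads and combined with a tag-only sample, were incubated with 200 nmole of a 16-mer random double-stranded DNA library. Incubation took 30 min at room temperature in Tris/NaCl/DTT/glycerol buffer and was followed by washing, 0.1% formaldehyde crosslinking, proximity ligation (BsaI/T4 ligase, 1 h, 37 °C), PCR amplification and sequencing on an Illumina NextSeq500. Binding signal is the ratio of a hexamer's read frequency for a factor to its frequency for the tag-only sample.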
# [2] = target: T2, ELK1 (Homo sapiens, UniProt P19419 1-428); settings: protein: recombinant; tags: N-terminal GST; dsDNA, one strand shown
# T2 sequence: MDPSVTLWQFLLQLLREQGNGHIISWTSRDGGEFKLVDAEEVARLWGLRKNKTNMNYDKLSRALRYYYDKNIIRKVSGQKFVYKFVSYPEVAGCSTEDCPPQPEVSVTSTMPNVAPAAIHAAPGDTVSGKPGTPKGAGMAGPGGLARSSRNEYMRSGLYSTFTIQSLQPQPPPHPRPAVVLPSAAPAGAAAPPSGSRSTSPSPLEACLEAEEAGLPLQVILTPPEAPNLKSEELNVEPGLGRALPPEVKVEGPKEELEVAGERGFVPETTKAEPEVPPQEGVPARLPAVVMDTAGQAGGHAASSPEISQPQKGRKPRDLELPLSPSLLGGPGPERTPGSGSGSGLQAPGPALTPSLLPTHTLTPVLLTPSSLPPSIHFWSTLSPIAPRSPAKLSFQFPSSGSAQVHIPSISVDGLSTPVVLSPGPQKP
# Procedure, shortened: as §1
# [3] = target: T3, GABPA (Homo sapiens, UniProt Q06546 1-454); settings: protein: recombinant; tags: N-terminal GST; dsDNA, one strand shown
# T3 sequence: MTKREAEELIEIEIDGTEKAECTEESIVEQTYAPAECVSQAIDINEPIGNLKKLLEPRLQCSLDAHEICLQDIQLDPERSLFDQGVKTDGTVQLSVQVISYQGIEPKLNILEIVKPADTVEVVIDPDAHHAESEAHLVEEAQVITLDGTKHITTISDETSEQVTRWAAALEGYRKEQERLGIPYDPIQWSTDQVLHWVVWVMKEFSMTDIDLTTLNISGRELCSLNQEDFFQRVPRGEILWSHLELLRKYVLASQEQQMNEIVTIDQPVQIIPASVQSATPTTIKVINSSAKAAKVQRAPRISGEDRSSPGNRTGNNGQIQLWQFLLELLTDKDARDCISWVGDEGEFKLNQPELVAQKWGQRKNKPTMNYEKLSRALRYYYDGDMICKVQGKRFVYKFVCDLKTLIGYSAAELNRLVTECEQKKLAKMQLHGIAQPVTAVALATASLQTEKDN
# Procedure, shortened: as §1
# [4] = target: T4, ERG (Homo sapiens, UniProt P11308 1-479); settings: protein: recombinant; tags: N-terminal GST; dsDNA, one strand shown
# T4 sequence: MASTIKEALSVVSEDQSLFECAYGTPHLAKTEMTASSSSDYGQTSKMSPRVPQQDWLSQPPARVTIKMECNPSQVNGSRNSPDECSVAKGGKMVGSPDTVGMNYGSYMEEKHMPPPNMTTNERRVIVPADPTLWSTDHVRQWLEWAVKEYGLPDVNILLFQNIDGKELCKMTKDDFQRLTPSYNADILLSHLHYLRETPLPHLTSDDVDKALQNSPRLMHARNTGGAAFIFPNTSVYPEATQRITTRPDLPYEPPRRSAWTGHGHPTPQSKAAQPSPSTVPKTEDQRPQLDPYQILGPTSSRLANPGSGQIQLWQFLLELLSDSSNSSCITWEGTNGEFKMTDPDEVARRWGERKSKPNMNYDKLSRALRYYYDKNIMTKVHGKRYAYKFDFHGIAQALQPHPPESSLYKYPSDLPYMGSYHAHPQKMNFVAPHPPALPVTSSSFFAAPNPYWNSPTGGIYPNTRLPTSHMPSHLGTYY
# Procedure, shortened: as §1
# [5] = target: ELF1 (Homo sapiens, UniProt P32519 1-619); settings: protein: recombinant; tags: N-terminal GST; dsDNA, one strand shown
# Procedure, shortened: as §1
# [6] = target: T5, EHF (Homo sapiens, UniProt Q9NZC4 1-300); settings: protein: recombinant; tags: N-terminal GST; dsDNA, one strand shown
# T5 sequence: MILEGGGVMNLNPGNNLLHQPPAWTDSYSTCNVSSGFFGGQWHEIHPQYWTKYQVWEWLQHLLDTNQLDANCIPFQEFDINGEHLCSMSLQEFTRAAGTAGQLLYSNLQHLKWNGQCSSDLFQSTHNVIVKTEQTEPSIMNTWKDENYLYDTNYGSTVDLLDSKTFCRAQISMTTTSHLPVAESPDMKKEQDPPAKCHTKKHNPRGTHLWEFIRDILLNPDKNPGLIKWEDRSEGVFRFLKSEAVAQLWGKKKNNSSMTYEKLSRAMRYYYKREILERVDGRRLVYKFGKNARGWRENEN
# Procedure, shortened: as §1
# [7] = target: SPI1 (Homo sapiens, UniProt P17947 1-270); settings: protein: recombinant; tags: N-terminal GST; dsDNA, one strand shown
# Procedure, shortened: as §1
# [8] = target: SPIB (Homo sapiens, UniProt Q01892 1-262); settings: protein: recombinant; tags: N-terminal GST; dsDNA, one strand shown
# Procedure, shortened: as §1
# [9] = target: T6, ELK3 (Homo sapiens, UniProt P41970 1-407); settings: protein: recombinant; tags: N-terminal GST; dsDNA, one strand shown
# T6 sequence: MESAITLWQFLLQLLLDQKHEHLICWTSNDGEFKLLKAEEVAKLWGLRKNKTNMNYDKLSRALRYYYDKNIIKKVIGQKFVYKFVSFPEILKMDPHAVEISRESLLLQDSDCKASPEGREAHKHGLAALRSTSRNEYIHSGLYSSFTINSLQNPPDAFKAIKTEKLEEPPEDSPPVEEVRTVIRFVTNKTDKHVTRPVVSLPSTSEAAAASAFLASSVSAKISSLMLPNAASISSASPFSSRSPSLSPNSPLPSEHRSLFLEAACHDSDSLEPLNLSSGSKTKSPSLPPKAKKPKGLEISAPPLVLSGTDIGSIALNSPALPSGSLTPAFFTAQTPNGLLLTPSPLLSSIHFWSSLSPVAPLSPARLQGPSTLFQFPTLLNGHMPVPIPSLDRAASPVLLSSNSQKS
# Procedure, shortened: as §1
# [10] = target: T7, FEV (Homo sapiens, UniProt Q99581 1-238); settings: protein: recombinant; tags: N-terminal GST; dsDNA, one strand shown
# T7 sequence: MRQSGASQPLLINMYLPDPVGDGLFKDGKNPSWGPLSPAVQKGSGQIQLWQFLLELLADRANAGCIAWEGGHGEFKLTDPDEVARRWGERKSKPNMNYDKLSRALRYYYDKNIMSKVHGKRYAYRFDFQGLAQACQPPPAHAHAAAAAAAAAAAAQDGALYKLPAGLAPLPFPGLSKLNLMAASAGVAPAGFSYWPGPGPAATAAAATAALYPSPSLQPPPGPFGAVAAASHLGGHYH
# Procedure, shortened: as §1
# [11] = target: ETV5 (Homo sapiens, UniProt P41161 1-510); settings: protein: recombinant; tags: N-terminal GST; dsDNA, one strand shown
# Procedure, shortened: as §1
# [12] = target: HSF1 (Homo sapiens, UniProt Q00613 1-529); settings: protein: recombinant; tags: N-terminal GST; chain copies: 3; dsDNA, one strand shown
# Procedure, shortened: as §1
# [13] = target: T8, SPIC (Homo sapiens, UniProt Q8N5J4 1-248); settings: protein: recombinant; tags: N-terminal GST; dsDNA, one strand shown
# T8 sequence: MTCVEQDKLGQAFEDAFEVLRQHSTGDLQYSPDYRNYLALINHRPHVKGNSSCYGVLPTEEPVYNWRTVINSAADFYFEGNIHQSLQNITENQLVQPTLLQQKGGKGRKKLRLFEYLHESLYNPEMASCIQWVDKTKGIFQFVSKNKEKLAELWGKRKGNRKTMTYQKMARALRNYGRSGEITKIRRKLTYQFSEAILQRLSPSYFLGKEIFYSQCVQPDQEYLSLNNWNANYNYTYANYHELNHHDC
# Procedure, shortened: as §1
# [14] = target: ELF4 (Homo sapiens, UniProt Q99607 1-663); settings: protein: recombinant; tags: N-terminal GST; dsDNA, one strand shown
# Procedure, shortened: as §1
# [15] = target: T9, ELK4 (Homo sapiens, UniProt P28324-2 1-405); settings: protein: recombinant; tags: N-terminal GST; dsDNA, one strand shown
# T9 sequence: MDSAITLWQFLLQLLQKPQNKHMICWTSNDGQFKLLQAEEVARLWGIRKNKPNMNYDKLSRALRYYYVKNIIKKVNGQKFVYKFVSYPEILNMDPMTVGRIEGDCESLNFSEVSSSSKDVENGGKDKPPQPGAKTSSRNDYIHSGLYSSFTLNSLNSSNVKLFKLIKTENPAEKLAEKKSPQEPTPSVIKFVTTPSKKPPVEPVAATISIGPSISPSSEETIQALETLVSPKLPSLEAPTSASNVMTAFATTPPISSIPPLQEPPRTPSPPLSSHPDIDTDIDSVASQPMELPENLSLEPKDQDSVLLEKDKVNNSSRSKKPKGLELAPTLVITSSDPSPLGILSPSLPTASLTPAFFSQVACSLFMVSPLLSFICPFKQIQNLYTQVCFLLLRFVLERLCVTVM
# Procedure, shortened: as §1
# [16] = target: T10, ETV2 (Homo sapiens, UniProt O00321 1-342); settings: protein: recombinant; tags: N-terminal GST; dsDNA, one strand shown
# T10 sequence: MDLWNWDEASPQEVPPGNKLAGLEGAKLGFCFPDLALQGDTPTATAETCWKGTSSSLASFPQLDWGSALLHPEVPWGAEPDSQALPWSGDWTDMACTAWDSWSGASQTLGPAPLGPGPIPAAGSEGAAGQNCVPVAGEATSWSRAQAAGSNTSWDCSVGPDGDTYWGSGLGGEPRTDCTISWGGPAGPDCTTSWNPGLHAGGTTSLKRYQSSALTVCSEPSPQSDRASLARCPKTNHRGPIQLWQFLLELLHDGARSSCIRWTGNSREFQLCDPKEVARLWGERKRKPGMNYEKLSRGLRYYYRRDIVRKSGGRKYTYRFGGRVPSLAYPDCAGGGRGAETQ
# Procedure, shortened: as §1
# [17] = target: T11, ELF3 (Homo sapiens, UniProt P78545 1-371); settings: protein: recombinant; tags: N-terminal GST; dsDNA, one strand shown
# T11 sequence: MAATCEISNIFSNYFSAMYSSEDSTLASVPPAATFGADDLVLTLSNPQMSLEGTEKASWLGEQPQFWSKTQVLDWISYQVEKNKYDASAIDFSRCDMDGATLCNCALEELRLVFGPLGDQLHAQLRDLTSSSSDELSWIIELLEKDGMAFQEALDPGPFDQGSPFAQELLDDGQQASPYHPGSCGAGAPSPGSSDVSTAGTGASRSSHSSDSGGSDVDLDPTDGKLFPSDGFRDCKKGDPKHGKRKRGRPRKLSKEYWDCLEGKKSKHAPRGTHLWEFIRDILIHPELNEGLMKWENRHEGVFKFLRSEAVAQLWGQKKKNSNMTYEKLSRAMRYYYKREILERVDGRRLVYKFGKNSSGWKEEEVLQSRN
# Procedure, shortened: as §1
# [18] = target: CRX (Homo sapiens, UniProt O43186 1-299); settings: protein: recombinant; tags: N-terminal GST; dsDNA, one strand shown
# Procedure, shortened: as §1
# [19] = target: ETV1 (Homo sapiens, UniProt P50549 1-477); settings: protein: recombinant; tags: N-terminal GST; dsDNA, one strand shown
# Procedure, shortened: as §1
# Chain of HSF1 (Q00613 whole entry): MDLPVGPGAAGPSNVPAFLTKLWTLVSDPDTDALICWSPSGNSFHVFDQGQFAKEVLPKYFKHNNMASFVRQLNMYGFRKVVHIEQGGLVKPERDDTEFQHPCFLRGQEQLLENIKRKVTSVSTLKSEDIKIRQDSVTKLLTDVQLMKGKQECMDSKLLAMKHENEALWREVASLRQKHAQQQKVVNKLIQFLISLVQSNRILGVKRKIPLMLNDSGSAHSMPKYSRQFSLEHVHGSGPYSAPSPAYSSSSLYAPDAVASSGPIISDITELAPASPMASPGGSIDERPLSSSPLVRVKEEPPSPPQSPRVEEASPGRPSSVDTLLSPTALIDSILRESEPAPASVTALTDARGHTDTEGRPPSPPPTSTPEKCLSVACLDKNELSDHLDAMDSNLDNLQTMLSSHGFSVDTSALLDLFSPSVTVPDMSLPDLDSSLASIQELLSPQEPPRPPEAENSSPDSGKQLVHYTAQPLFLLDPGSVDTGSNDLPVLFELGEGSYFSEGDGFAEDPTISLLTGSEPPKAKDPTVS
# Chain of ELF4 (Q99607 whole entry): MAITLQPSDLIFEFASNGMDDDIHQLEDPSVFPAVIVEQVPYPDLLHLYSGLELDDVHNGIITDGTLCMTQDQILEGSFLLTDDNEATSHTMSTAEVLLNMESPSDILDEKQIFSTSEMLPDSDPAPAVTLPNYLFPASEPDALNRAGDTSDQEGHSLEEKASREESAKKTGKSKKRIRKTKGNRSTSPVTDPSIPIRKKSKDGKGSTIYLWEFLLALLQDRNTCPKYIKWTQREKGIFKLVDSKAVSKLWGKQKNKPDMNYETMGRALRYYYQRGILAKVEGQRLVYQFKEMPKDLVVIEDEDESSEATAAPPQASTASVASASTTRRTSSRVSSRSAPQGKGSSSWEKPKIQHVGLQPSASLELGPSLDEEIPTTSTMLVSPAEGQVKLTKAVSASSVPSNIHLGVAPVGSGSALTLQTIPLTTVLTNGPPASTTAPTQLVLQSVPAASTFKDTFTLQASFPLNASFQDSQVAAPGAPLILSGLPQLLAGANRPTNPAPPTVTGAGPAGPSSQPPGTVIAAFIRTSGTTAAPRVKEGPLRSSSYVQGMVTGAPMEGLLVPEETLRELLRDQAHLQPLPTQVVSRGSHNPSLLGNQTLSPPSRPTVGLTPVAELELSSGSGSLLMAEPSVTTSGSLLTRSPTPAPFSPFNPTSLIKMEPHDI
# Chain of SPIB (Q01892 whole entry): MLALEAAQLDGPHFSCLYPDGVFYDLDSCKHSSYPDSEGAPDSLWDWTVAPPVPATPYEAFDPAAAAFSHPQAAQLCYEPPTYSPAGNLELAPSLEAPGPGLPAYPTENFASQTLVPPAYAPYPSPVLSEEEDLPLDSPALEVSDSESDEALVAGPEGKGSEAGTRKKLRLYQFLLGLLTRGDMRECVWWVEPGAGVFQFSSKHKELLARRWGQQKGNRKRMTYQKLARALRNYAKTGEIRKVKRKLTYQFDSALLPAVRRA
# Chain of ELF1 (P32519 whole entry): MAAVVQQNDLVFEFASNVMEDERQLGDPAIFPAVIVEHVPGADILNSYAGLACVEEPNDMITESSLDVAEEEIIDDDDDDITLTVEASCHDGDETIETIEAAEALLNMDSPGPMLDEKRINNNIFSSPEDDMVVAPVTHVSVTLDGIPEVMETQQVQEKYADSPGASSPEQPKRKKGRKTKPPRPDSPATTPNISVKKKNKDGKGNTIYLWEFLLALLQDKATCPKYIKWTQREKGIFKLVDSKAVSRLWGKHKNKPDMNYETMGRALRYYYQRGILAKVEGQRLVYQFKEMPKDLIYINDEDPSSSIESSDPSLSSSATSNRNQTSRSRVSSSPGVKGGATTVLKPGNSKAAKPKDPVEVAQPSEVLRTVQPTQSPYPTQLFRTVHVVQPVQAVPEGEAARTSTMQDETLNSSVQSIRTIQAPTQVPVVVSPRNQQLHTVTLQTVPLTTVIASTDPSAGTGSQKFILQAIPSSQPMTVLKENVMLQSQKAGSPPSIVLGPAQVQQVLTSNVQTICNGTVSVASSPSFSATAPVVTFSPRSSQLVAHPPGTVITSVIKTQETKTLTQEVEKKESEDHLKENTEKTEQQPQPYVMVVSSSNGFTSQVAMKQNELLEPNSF
# Chain of ETV1 (P50549 whole entry): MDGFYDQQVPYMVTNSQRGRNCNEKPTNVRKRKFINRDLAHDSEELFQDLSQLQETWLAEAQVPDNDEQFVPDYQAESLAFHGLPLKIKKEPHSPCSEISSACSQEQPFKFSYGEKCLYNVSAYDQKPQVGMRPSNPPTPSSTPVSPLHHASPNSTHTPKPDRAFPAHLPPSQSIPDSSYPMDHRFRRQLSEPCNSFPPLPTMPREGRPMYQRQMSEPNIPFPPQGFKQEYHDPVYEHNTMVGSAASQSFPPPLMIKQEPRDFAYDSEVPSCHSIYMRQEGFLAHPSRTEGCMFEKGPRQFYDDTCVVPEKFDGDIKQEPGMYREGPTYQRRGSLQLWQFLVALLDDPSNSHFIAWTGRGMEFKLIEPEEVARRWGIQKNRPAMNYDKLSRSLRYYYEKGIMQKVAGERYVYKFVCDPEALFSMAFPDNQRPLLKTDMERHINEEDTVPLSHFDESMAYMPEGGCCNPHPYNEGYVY
# Chain of CRX (O43186 whole entry): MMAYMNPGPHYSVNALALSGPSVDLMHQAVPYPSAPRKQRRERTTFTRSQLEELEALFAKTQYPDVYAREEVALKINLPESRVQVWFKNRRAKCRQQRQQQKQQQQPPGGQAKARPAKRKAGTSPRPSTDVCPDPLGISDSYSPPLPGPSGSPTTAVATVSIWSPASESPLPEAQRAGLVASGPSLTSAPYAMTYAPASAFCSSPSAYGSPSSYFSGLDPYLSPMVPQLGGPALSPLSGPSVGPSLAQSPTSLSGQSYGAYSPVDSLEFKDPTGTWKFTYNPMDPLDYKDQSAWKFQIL
# Chain of ETV5 (P41161 whole entry): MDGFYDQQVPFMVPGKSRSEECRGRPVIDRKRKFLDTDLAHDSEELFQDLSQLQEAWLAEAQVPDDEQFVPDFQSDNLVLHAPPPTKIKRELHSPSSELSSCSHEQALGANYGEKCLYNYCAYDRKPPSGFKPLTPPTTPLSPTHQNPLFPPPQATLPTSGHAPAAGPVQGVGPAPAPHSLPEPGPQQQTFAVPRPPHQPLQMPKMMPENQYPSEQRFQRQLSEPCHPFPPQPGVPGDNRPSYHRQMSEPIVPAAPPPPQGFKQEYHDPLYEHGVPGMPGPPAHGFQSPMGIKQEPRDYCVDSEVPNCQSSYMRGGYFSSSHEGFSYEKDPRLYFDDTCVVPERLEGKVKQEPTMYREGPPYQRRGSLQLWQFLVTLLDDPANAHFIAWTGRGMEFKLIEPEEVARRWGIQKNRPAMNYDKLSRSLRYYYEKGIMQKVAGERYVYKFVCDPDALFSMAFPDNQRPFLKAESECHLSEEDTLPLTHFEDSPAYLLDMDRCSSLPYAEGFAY
sequence,measurement,setting,value
TCCACA,binding signal,[1],"1.3 fold enrichment (6-mer frequency, TF over GST control)"
same,binding signal,[2],"1.27 fold enrichment (6-mer frequency, TF over GST control)"
same,binding signal,[3],"1.26 fold enrichment (6-mer frequency, TF over GST control)"
same,binding signal,[4],"1.19 fold enrichment (6-mer frequency, TF over GST control)"
same,binding signal,[5],"1.23 fold enrichment (6-mer frequency, TF over GST control)"
same,binding signal,[6],"1.25 fold enrichment (6-mer frequency, TF over GST control)"
same,binding signal,[7],"1.28 fold enrichment (6-mer frequency, TF over GST control)"
same,binding signal,[8],"1.14 fold enrichment (6-mer frequency, TF over GST control)"
same,binding signal,[9],"1.35 fold enrichment (6-mer frequency, TF over GST control)"
same,binding signal,[10],"1.21 fold enrichment (6-mer frequency, TF over GST control)"
same,binding signal,[11],"1.25 fold enrichment (6-mer frequency, TF over GST control)"
same,binding signal,[12],"1.36 fold enrichment (6-mer frequency, TF over GST control)"
same,binding signal,[13],"1.31 fold enrichment (6-mer frequency, TF over GST control)"
same,binding signal,[14],"1.27 fold enrichment (6-mer frequency, TF over GST control)"
same,binding signal,[15],"1.25 fold enrichment (6-mer frequency, TF over GST control)"
same,binding signal,[16],"1.17 fold enrichment (6-mer frequency, TF over GST control)"
same,binding signal,[17],"1.22 fold enrichment (6-mer frequency, TF over GST control)"
same,binding signal,[18],"1.1 fold enrichment (6-mer frequency, TF over GST control)"
same,binding signal,[19],"1.15 fold enrichment (6-mer frequency, TF over GST control)"
